Compound activity as filed in PubChem.
Hits are enriched below; roughly 1.3% of the tested compounds scored in any of these assays.
PfHsp40 rescue = rescue of PfHsp40-mediated yeast toxicity. S. cerevisiae expressing PfHsp40, growth rescue, ATP luminescence. growth rescue, % at 12.5 µM. actives 0.68% (n = 340,000). AID 504582; in the data active means growth rescue above about 28%, passing the limit was not always enough; inconclusive means no clear call, values can overlap the other calls;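 further: yeast W303a lacking pdr1 and pdr3 grown in galactose medium; growth measured after three days at 30 °C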
3CLpro inhibitor = SARS-CoV 3CLpro protease inhibition | recombinant SARS-CoV 3CLpro, quenched FRET peptide cleavage | inhibition, % at 6 µM | actives 0.14% (n = 290,000); in the data active means inhibition above about 12%
BJeLR lethal = kills HRASV12-expressing BJeLR cells; AID 1554; BJeLR (HRASV12) viability, CellTiter-Glo ATP luminescence, 48 h; inhibition, % (test concentration not listed); actives 0.17% (n = 300,000); in the data active means inhibition above about 50%; inconclusive means no clear call, values can overlap the other calls
ugtP null kill = kills S. aureus RN4220 lacking UgtP. S. aureus RN4220 ugtP deletion, OD600 growth, 16 h. growth inhibition, % (concentration not given with the values). actives 0.54% (n = 330,000). AID 1259309; in the data active means growth inhibition above about 68%;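 further: plate controls were untreated wells for no effect and antibiotic for full effect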
Sa RN4220 lethal = kills Staphylococcus aureus RN4220; S. aureus RN4220 growth, OD600, 16 h; inhibition, % (no concentration beside the values); actives 0.33% (n = 330,000); in the data active means inhibition above about 85%;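 further: plate controls were untreated cells for no effect and reference antibiotic for full effect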
* marks the source's active call; other numbers are inactive results; ? = inconclusive; . = not tested or not shown.

SMILES	PfHsp40 rescue	3CLpro inhibitor	BJeLR lethal	ugtP null kill	Sa RN4220 lethal
CCOC(=O)Cn1nc(C)n(-c2ccc(Br)cc2)c1=O	1.4	1.3	7.0	8.2	1.8
O=C(NC(=S)N(Cc1ccccc1)Cc1ccccc1)c1ccccc1F	1.0	-0.7	-4.0	94.4*	95.0*
CC(=O)c1ccc(NC2OC(CO)C(O)C(O)C2O)cc1 (stereo unspecified)	-2.5	-2.1	-6.0	-3.1	4.2
CCC(C)C(Nc1ccc(C(=O)OC)cc1[N+](=O)[O-])C(=O)OC (stereo unspecified)	-0.6	0.8	-5.8	3.2	5.2
CC(=O)c1ccc(OCC(=O)OC(C)C(=O)NC2CCCCC2C)cc1 (stereo unspecified)	-0.4	.	.	-0.7	2.4
O=[N+]([O-])c1ccc(O)c(C=Nc2ccc3nc(-c4ccccc4)[nH]c3c2)c1	-0.4	5.1	4.7	65.8	88.4*
c1ccc(CCNc2nnnn2-c2ccccc2)cc1	0.7	-3.4	-9.6	8.1	-3.9
CC1(C)SC2C(NC(=O)C(N)c3ccc(O)cc3)C(=O)N2C1C(=O)O (stereo unspecified)	.	.	.	61.4	24.4
COc1ccc(N2CC(C(=O)NN=Cc3cc([N+](=O)[O-])ccc3O)CC2=O)cc1 (stereo unspecified)	.	.	.	76.9	89.9*
CN(C)S(=O)(=O)N1CCN(c2cc(Cl)ccc2Cl)CC1	-0.8	3.7	-0.7	2.4	6.0
Cc1ccc(C(=O)COc2ccccc2-c2ccccc2)cc1	3.7	7.5	4.8	85.5*	-2.1
O=C(Nc1ccc(Br)cc1)Nc1ccccc1F	-0.8	0.1	2.6	-14.4	-14.9
Cc1[nH]c(N=Nc2ccccc2)nc1N=Nc1ccccc1	80.2*	3.9	4.8	.	.
CCOC(=O)[C@@H]1[C@H]2COc3cc(OC)ccc3[C@H]2N2C(=O)N(c3ccc(C(F)(F)F)cc3)C(=O)[C@]12C	193.2*	.	.	.	.
O=C(Cc1ccccc1)NCC(=O)N/N=C/c1cccs1	0.0	0.1	-4.2	.	.
Cc1cc(=O)[nH]c2cc(O)ccc12	-1.0	2.4	-12.3	2.5	1.6
CCN1C(=O)/C(=C\N(C)C)c2ccccc21	41.2*	5.6	-5.6	0.4	2.5
CC(C)[C@H](NC(=O)C1CCN(S(=O)(=O)c2ccccc2)CC1)C(=O)NCc1ccc(F)cc1	0.1	-2.9	9.6	11.0	-0.5
O=C(c1ccccc1)c1coc2c1C(=O)c1ccccc1C2=O	1.5	3.9	6.1	7.0	-3.0
O=S(=O)(c1cccc(-c2nnc(SCc3nc4ccccc4s3)o2)c1)N1CCOCC1	46.1*	1.9	1.3	8.4	6.1
OCCCn1c(C2CCCN2c2nc(-c3ccc(F)cc3)cs2)nc2cc(C(F)(F)F)ccc21 (stereo unspecified)	145.2*	.	-9.6	-1.9	-18.4
Cn1c(=O)c2c(ncn2CC(=O)NN=C/C=C\c2ccccc2[N+](=O)[O-])n(C)c1=O	.	.	.	2.0	2.5
Cc1c(C=NNc2nc3ccccc3[nH]2)c2ccccc2n1C	.	.	.	98.6*	98.7*
Cc1noc(C)c1COc1ccccc1C(=O)N1CCN(S(=O)(=O)c2ccc(F)c(F)c2)CC1	-0.8	.	.	11.7	8.1
O=C(c1cccs1)N(c1cccc(Cl)c1)C1C=CS(=O)(=O)C1 (stereo unspecified)	-0.6	-2.5	-1.4	3.3	5.0
SMILES	PfHsp40 rescue	3CLpro inhibitor	BJeLR lethal	ugtP null kill	Sa RN4220 lethal
N/C(=N\OC(=O)CCCOc1ccc(Cl)cc1Cl)c1ccncc1	169.9*	5.0	-1.1	1.8	-1.9
O=C1c2ccccc2C(=O)c2c1oc(C(F)(F)F)c2C(=O)c1ccccc1	?	6.8	5.0	79.4*	94.4*
CCOC(=O)C1C(=O)CC(C)(O)C(C(=O)OCC)C1c1ccc(Br)cc1 (stereo unspecified)	-0.5	-0.8	4.3	-9.7	-9.1
COc1cc(C(=O)Sc2ccc(Cl)cc2)cc(OC)c1OC	-0.4	-1.1	8.1	92.9*	0.9
S=c1[nH]nc(-c2ccco2)n1-c1ccc(Br)cc1	42.7*	.	-5.8	9.0	1.6
COc1ccc(-c2nn(-c3ccccc3)cc2C=NNC(=O)c2ccc(Br)o2)cc1	.	.	.	16.9	-0.6
NS(=O)(=O)c1ccc(CNC(=O)Cc2ccsc2)cc1	-0.9	3.1	-5.2	-0.6	0.2
Nc1cccc(C(=O)OCC(=O)NC2CCCc3ccccc32)c1 (stereo unspecified)	-1.5	7.2	0.6	9.9	-5.7
CCOC(=O)c1ccc(NC(=O)CCc2nc(-c3ccccc3Cl)no2)cc1	33.7*	-1.3	6.5	-4.0	0.1
CCCCNc1c(-c2cccc(-c3ccc(OC)cc3)c2)nc2ccc(C)cn12	232.0*	.	-4.4	33.9	17.3
COC1C=CO[C@@]2(C)Oc3c(C)c(O)c4c(O)c(c5c(nc6cc(C)ccn65)c4c3C2=O)NC(=O)C(C)=CC=CC(C)C(O)C(C)C(O)C(C)C(OC(C)=O)C1C (stereo partly specified)	.	.	.	99.4*	99.4*
C(=Nc1ccccc1)c1ccc[nH]1	-0.4	.	.	-2.4	3.4
C=CCC1c2cccc(C(=O)O)c2C(=O)N1c1ccc(Cl)cc1 (stereo unspecified)	133.1*	2.4	4.4	2.8	7.8
